Sampled rows, rich in hits. Any-hit rate of the full collection: about 1.3%.
Fam108B inh – blocks mouse Fam108B hydrolase in RBBP9 counter-screen. recombinant Fam108B, FP-Rh probe fluorescence polarization. inhibition, % at 9.51 µM. 300,000 tested, 0.33% active. AID 1947;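 active means inhibition above the screen mean inhibition plus 3 SD, computed separately per campaign, cut at about 18% in these data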;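 further: inhibitors lower polarization as less probe binds the enzyme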
PME-1 primary – blocks human protein phosphatase methylesterase 1. recombinant PME-1, FP-Rh probe fluorescence polarization. AID 2130. inhibition, % at 5.9 µM. 320,000 tested, 0.53% active. Q9Y570;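 active means inhibition above the campaign mean of all compounds plus 3 SD, cut at about 26% in these data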;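 further: competitive labeling of PME-1 active site by serine hydrolase directed probe; inhibitors block probe labeling so polarization falls and inhibition rises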
LYPLA1 counter – counter-screen for PME1 inhibitors: inhibitors of human LYPLA1; recombinant LYPLA1, FP-Rh probe fluorescence polarization; inhibition, % at 5.9 µM; 320,000 tested, 0.16% active; AID 2174;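 active means inhibition above the mean of all tested compounds plus 3 SD, set per campaign, cut at about 14% in these data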;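 further: inhibitors block serine hydrolase probe labeling of LYPLA1 so polarization falls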
Target sequence (O75608 whole entry, looked up): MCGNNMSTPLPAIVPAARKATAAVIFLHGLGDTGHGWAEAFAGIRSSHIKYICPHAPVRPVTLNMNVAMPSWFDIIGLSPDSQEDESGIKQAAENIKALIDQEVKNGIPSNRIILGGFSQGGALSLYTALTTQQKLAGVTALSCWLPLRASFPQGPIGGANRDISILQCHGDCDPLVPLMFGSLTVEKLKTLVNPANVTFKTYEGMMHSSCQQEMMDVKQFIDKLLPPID
LYPLA2 counter – blocks human lysophospholipase 2, a PME1 counter-screen; recombinant LYPLA2, FP-Rh probe fluorescence polarization; 320,000 tested, 0.38% active; AID 2177; inhibition, % at 5.9 µM;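 active means inhibition above the screen-wide mean plus 3 SD, limit set per campaign, cut at about 26% in these data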
PREPL inhibitor – inhibits the human prolyl oligopeptidase-like enzyme | AID 2751 | inhibition, % at 5.96 µM | recombinant PREPL, fluorescence polarization activity-based probe | Q4J6C6 | 320,000 tested, 0.68% active; in the data active means inhibition above about 43%
Numbers stand for hits; 0 = inactive; - = no result given.

SMILES	Fam108B inh	PME-1 primary	LYPLA1 counter	LYPLA2 counter	PREPL inhibitor
Cc1cccc(Nc2nnc(SC/C(O)=C(\C#N)c3nc4ccccc4[nH]3)s2)c1	0	0	0	0	0
CCOc1ccc(CCNC(=O)COC(=O)c2c(C)nn(-c3ccccc3)c2C)cc1OCC	0	0	0	0	0
Cc1ncc(CO)c(/C=N/NC(=S)Nc2ccc(Cl)c(Cl)c2)c1O	0	27.4	0	0	0
Cc1cccc(CC(=O)NCC2CCCCC2)c1	0	0	0	0	0
N#C/C(=C(\O)c1cc(Cl)sc1Cl)c1nc2ccccc2[nH]1	0	34.7	0	0	0
O=C(Nc1ccc([N+](=O)[O-])cc1)Nc1nc(-c2ccc(Cl)s2)cs1	0	44	0	0	0
O=C1CCC(c2ccccc2)=NN1Cc1c(F)cccc1Cl	0	0	0	0	0
CCC(C)(C)C1CCc2c(sc(NC(=O)c3ccccc3C(=O)O)c2C#N)C1 (configuration not stated)	0	27.0	0	0	0
CN1CCN(c2ccc(NC(=O)c3ccc(-c4ccc(Br)cc4)o3)cc2)CC1	0	30	0	0	0
CCOc1cccc2sc(=NC(=O)CCS(=O)(=O)c3ccc(F)cc3)n(C)c12	0	0	0	0	0
CCOC(=O)CSc1nc2ccc(N3CCOCC3)cc2c(=O)n1Cc1ccc2c(c1)OCO2	0	0	0	0	52
CCCCN(CCCC)CCNC(=O)c1cn(C)c2ccc(S(=O)(=O)N(C)C3CCCCC3)cc2c1=O	0	66	0	0	0
O=[N+]([O-])c1cc(S(=O)(=O)Nc2cccc(C(F)(F)F)c2)ccc1-n1nnc2ccccc21	0	33	0	0	0
COC(=O)c1ccc(OCCOCCOc2cccc3ccc(C)nc23)cc1	0	0	0	0	0
O=C(O)/C=C\C(=O)Nc1ccc(N2CCN(c3ccc(Cl)c(Cl)c3)CC2)cc1	0	0	0	0	44
COc1ccc(/C=C2\CN(Cc3ccccc3)C/C(=C\c3ccc(OC)c(O)c3)C2=O)cc1O	0	26.6	0	0	0
Cc1cccc(C2Nc3cccc4cccc(c34)N2)c1	0	0	0	0	0
COC/C=C/C1=CC2=CC(=O)C(C)(OC(=O)c3cnc4ccccc4n3)C(=O)C2=CN1C1CCCC1 (configuration not stated)	0	0	0	0	0
COc1ccc(C2N(c3ccccc3)C(=O)C2(F)F)cc1OC (configuration not stated)	0	0	0	0	0
COc1ccc(NC(=O)CN2C(=O)COc3ccc(C)cc32)cc1	0	0	0	0	0
O=C(c1ccc2nc(-c3ccco3)c(-c3ccco3)nc2c1)N1CCN(c2ncccn2)CC1	0	0	0	0	60.7
N=C1C(c2nc3ccccc3s2)=C(O)CN1c1ccccc1	0	0	0	0	0
Nc1[nH]n(-c2ccccc2)c(=O)c1N=Nc1ccc2c(c1)OCCO2	0	42.6	0	0	0
O=S(=O)(Nc1cc(S(=O)(=O)N2CCOCC2)ccc1NCC1CCCO1)c1ccc(F)cc1 (configuration not stated)	-	0	0	0	0
COc1ccc(N=CC2=C(Nc3ccc(OC)cc3)c3c(C)nn(-c4ccccn4)c3CC2)cc1	47.3	57.4	49.9	49.2	72.5
SMILES	Fam108B inh	PME-1 primary	LYPLA1 counter	LYPLA2 counter	PREPL inhibitor
C#CCOCCOCCOCCNc1nc(N2CCOCC2)nc(N2CCN(C(=O)[C@H](CCCN=C(N)N)n3cc(C(N)[C@@H](C)CC)nn3)CC2)n1 (some centres not stated)	-	-	-	-	0
Cc1cc2cc(CNC(=O)c3ccco3)ccc2n1C	0	0	0	0	0
Nn1c(SCC(=O)Nc2cc(S(=O)(=O)N3CCOCC3)ccc2Cl)nnc1-c1cccnc1	0	0	0	0	0
COc1cccc(-c2nnc(Nc3nc4c(F)cccc4s3)o2)c1	0	44	0	0	0
O=c1[nH]c(C2CCCN(S(=O)(=O)c3ccccc3)C2)nc2c1nnn2Cc1ccccc1 (configuration not stated)	0	33.0	0	0	0
Cc1ccc2nc(CSc3nc(C)cc(C)c3C#N)[nH]c2c1	0	0	0	0	58
CCN1C(=O)C(=O)N(CC(=O)Nc2cccc(C(F)(F)F)c2)C1=O	-	-	-	-	0
Cc1ccc(CN2C(=O)N/C(=C\c3ccc(-c4ccc(C(=O)O)cc4C)o3)C2=O)cc1	0	0	0	0	77.8
CC1=NN(c2ccccc2)C(=O)C1N=Nc1cccc(O)c1 (configuration not stated)	0	28	0	0	0
CCN(C[C@H]1N[C@@](C)(C(=O)OC)[C@H]2C(=O)N(C)C(=O)[C@@H]12)S(=O)(=O)c1ccc(F)cc1	-	-	-	-	0
